Data on 76 compounds can be found in the antibiotic and cytotoxicity screens of Wong et al. (2023).

About 500 (1.3%) of roughly 39,000 compounds were called active. Many of the other results were omitted from the sample, so actives are more common in it than they were.

In the experiment the test system is S. aureus RN4220. Description: growth inhibition call (relative growth <= 0.2). As to conditions: 50 µM.
`COC1C=COC2(C)Oc3c(C)c(O)c4c(O)c(c(C=NN5CCN(C6CCCC6)CC5)c(O)c4c3C2=O)NC(=O)C(C)=CC=CC(C)C(O)C(C)C(O)C(C)C(OC(C)=O)C1C` (stereo unspecified): the growth inhibition call was “inactive”.
For `CN(C)C1C(O)=C(C(N)=O)C(=O)C2(O)C(O)=C3C(=O)c4c(O)cccc4C(C)(O)C3CC12.Cl` (stereo unspecified), the growth inhibition call was “inactive”.
As for `C[C@@H]1CN([C@@H](C)CO)C(=O)c2cc(NS(=O)(=O)c3cccs3)ccc2O[C@@H]1CN(C)CC1CC1`, the growth inhibition call was “inactive”.
The same measure for `C[C@@H]1CN([C@H](C)CO)C(=O)c2c(c3ccccc3n2C)-c2ccccc2CO[C@H]1CN(C)Cc1ccc(C(=O)O)cc1`: “inactive”.
With `C[C@H]1CN([C@@H](C)CO)C(=O)c2cccc(NS(=O)(=O)c3cn(C)cn3)c2O[C@@H]1CN(C)Cc1ccc(C(=O)Nc2ccccc2N)cc1` the entry was “inactive”.
In the case of `CC(=O)Oc1cc2c(c(C)c1OC(C)=O)CC=C1[C@@]2(C)CC[C@@]2(C)[C@H]3C[C@](C)(C(=O)O)CC[C@]3(C)CC[C@]12C`, the growth inhibition call was “active”.
With `C[C@@H]1CCCCO[C@@H](CN(C)C(=O)C2CCCCC2)[C@@H](C)CN([C@@H](C)CO)C(=O)c2cc(NC(=O)Nc3ccc(C(F)(F)F)cc3)ccc2O1` the entry was “inactive”.
Regarding `COc1ccc(S(=O)(=O)N(C)C[C@H]2Oc3c(NS(=O)(=O)c4c(C)noc4C)cccc3C(=O)N([C@@H](C)CO)C[C@@H]2C)cc1`, the growth inhibition call was “inactive”.
As to `C[C@H]1CN([C@@H](C)CO)C(=O)Cc2cc(NC(=O)CCCCCC(=O)Nc3ccccc3N)ccc2O[C@@H]1CN(C)C(=O)Nc1ccc(C(F)(F)F)cc1`, the growth inhibition call was “inactive”.
With `Oc1ccccc1CNc1ccc(C2CCCCC2)cc1` the entry was “inactive”.
With `COc1ccc2c3c([nH]c2c1)[C@H](CO)N(Cc1ccc(cc1)Cl)C[C@]13CN(CCc2ccccc2)C1` the entry was “active”; with `COc1ccc(C2=N[C@H](c3ccc(Cl)cc3)[C@H](c3ccc(Cl)cc3)N2C(=O)N2CCNC(=O)C2)c(OC(C)C)c1`, “inactive”.
With `CC(=O)[C@]1(O)Cc2c(O)c3c(c(O)c2[C@@H](O[C@@H]2C[C@@H](N)[C@H](O)[C@@H](C)O2)C1)C(=O)c1c(O)cccc1C3=O` the entry was “active”; with `C[C@@H]1CCCCO[C@@H](CN(C)S(=O)(=O)c2cn(C)cn2)[C@@H](C)CN([C@@H](C)CO)C(=O)c2cc(NC(=O)CCCN(C)C)ccc2O1`, “inactive”.
As for `CO[C@H](CN(C)S(=O)(=O)c1cn(C)cn1)[C@@H](C)CN(C(=O)Nc1ccc(C(F)(F)F)cc1)[C@H](C)CO`, the growth inhibition call was “active”.
Take `C[C@@H]1CN([C@H](C)CO)C(=O)c2cc(-c3ccncc3)cnc2O[C@H]1CN(C)S(=O)(=O)c1ccccc1`: the growth inhibition call is “inactive”.
The same measure for `COc1cc(OC)c(C(C)=O)c(O)c1C`: “inactive”; for `C[C@H]1CN([C@@H](C)CO)C(=O)Cc2cc(NS(=O)(=O)c3ccc(Cl)cc3)ccc2O[C@@H]1CN(C)S(=O)(=O)c1cn(C)cn1`: “inactive”.
The same measure for `CN(C)C1CCN(C(=O)c2cnc(-c3noc4cc(-c5cccc(C(F)(F)F)c5)ccc34)s2)CC1`: “inactive”; for `NCCCC[C@H](NC(=O)[C@@H]1CCCN1C(=O)[C@@H]1CSSC[C@H](N)C(=O)N[C@@H](Cc2ccccc2)C(=O)N[C@@H](Cc2ccccc2)C(=O)NC(CCC(N)=O)C(=O)N[C@@H](CC(N)=O)C(=O)N1)C(=O)NCC(N)=O` (stereo partly specified): “inactive”.
The same measure for `O=c1[nH]c(=O)n([C@H]2C[C@H](O)[C@@H](CO)O2)cc1F`: “active”; for `C=CC[C@@H](CC(=O)NCCO)C(=O)NCCOC(=O)[C@H](CC=C)NC(=O)OCC1c2ccccc2-c2ccccc21`: “inactive”.
Consider `COC(=O)[C@H]1CCc2nc[nH]c2C1`, for which the growth inhibition call was “inactive”.
With `COCCCOc1cc(C[C@@H](C[C@H](N)[C@@H](O)C[C@H](C(=O)NCC(C)(C)C(N)=O)C(C)C)C(C)C)ccc1OC` the entry was “inactive”; with `C[C@@H]1CCCCO[C@H](CN(C)S(=O)(=O)c2ccccc2)[C@H](C)CN([C@H](C)CO)C(=O)c2cc(NC(=O)Nc3ccc(C(F)(F)F)cc3)ccc2O1`, “inactive”; with `O=C1CN(N=Cc2ccc([N+](=O)[O-])o2)C(=O)N1`, “active”.
With `O=C(Nc1ccc(Cl)cc1C(=O)c1ccc(Cl)cc1)c1cc(Br)ccc1NS(=O)(=O)c1ccc(Cl)cc1`, the growth inhibition call is “inactive”.
With `O=C(N[C@@H](c1ccccc1)c1ccc2ccccc2n1)C1CCN(CCOc2ccc(Cl)cc2Cl)CC1` the entry was “inactive”.
In the case of `CC(C)NC(=O)N(C)C[C@@H]1Oc2c(NS(=O)(=O)c3ccccc3)cccc2C(=O)N([C@@H](C)CO)C[C@H]1C`, the growth inhibition call was “inactive”.
With `Cc1cc(C(=O)Nc2cccc3c2O[C@H](CN(C)Cc2ccc4c(c2)OCO4)[C@H](C)CN([C@@H](C)CO)C3=O)n(C)n1` the entry was “inactive”; with `CCOC(=O)CNC(=O)c1cc(C)on1`, “inactive”; with `COc1ccc(S(=O)(=O)Nc2ccc3c(c2)CC(=O)N([C@@H](C)CO)C[C@@H](C)[C@@H](CN(C)C(=O)NC(C)C)O3)cc1`, “inactive”.
With `NCc1nc(CCc2ccccc2)cs1`, the growth inhibition call is “inactive”.
As to `C[C@H]1CN([C@@H](C)CO)C(=O)c2cccc(NC(=O)Nc3ccc4c(c3)OCO4)c2O[C@H]1CN(C)C(=O)Nc1cccc2ccccc12`, the growth inhibition call is “inactive”.
With `CO[C@@H]1CN(C)C(=O)c2ccc(NC(=O)CN(C)C)cc2OC[C@@H](C)N(C(=O)C2CCOCC2)C[C@H]1C` the entry was “inactive”.
With `COc1ccc(NC(=O)Nc2ccc3c(c2)C(=O)N([C@@H](C)CO)C[C@@H](C)[C@@H](CN(C)Cc2ccc(C(F)(F)F)cc2)O3)cc1` the entry was “inactive”; with `C[C@@H]1CCCCO[C@H](CN(C)C)[C@H](C)CN([C@H](C)CO)C(=O)c2cc(NS(=O)(=O)c3cn(C)cn3)ccc2O1`, “inactive”; with `Cc1ccc(N(c2ccc(C)cc2)c2cccnc2)cc1`, “active”.
The same measure for `C[C@@H]1CN([C@H](C)CO)C(=O)CCCn2nncc2CO[C@H]1CN(C)C(=O)Nc1cccc(C(F)(F)F)c1`: “active”.
For `COc1ccc(S(=O)(=O)Nc2ccc3c(c2)CC(=O)N([C@H](C)CO)C[C@H](C)[C@@H](CN(C)S(=O)(=O)c2cn(C)cn2)O3)cc1`, the growth inhibition call was “inactive”.
With `O=C(C[C@@H]1CC[C@H]2[C@@H](COC[C@H](O)CN2C(=O)Nc2cccc(F)c2)O1)NCc1ccccc1Cl` the entry was “inactive”.
Turning to `C[C@@H]1CCCCO[C@@H](CN(C)CC2CCCCC2)[C@H](C)CN([C@@H](C)CO)C(=O)c2cc(NS(=O)(=O)c3cccs3)ccc2O1`, the growth inhibition call was “inactive”.
The same measure for `C[C@@H]1CN([C@@H](C)CO)C(=O)c2cc(C#Cc3ccccc3F)cnc2O[C@H]1CN(C)S(=O)(=O)c1ccccc1F`: “inactive”; for `C[C@@H]1CN([C@@H](C)CO)C(=O)c2cc(NC(=O)c3ccncc3)ccc2O[C@H]1CN(C)Cc1ccc(C(=O)O)cc1`: “inactive”; for `COCC(=O)N1C[C@H](C)[C@H](OC)CN(C)C(=O)c2ccc(NC(=O)c3cc(C)on3)cc2OC[C@H]1C`: “inactive”.
The same measure for `CC(C)(O/N=C(\C(=O)N[C@@H]1C(=O)N2C(C(=O)O)=C(C[N+]3(CCNC(=O)c4ccc(O)c(O)c4Cl)CCCC3)CS[C@H]12)c1csc(N)n1)C(=O)O`: “inactive”.
With `C[C@H](CO)N1C[C@H](C)[C@@H](CN(C)C(=O)NC2CCCCC2)Oc2ccc(NC(=O)Nc3cccc4ccccc34)cc2C1=O` the entry was “inactive”; with `C[C@H]1CN([C@@H](C)CO)C(=O)c2cc(NC(=O)Cc3ccccc3)ccc2O[C@H]1CN(C)C(=O)Nc1cccc2ccccc12`, “inactive”.
`CC1(C)S[C@@H]2[C@H](NC(=O)[C@H](NC(=O)N3CCNC3=O)c3ccccc3)C(=O)N2[C@H]1C(=O)O`: the growth inhibition call is “inactive”.
As for `CN(C)c1ccc(O)c2c1C[C@@H]1C[C@@H]3[C@@H](N(C)C)C(=O)C(C(N)=O)=C(O)[C@]3(O)C(=O)[C@H]1C2=O`, the growth inhibition call is “inactive”.
Take `Cc1ccc(S(=O)(=O)N[C@@H]2CC[C@H](CCNC(=O)CN3CCOCC3)O[C@@H]2CO)cc1`: the growth inhibition call was “inactive”.
In the case of `Oc1cc(C2CCCCC2)cc(C2CCCCC2)c1`, the growth inhibition call is “active”.
The same measure for `NC(=O)CSc1nnnn1-c1ccccc1`: “inactive”; for `C[C@H](CO)N1C[C@H](C)[C@@H](CN(C)C(=O)CCN2CCCCC2)Oc2ncc(C#CCN(C)C)cc2C1=O`: “inactive”; for `O=C(c1ccccc1F)N1CCNCC1`: “inactive”.
Regarding `CC1=C(C(=O)O)N2C(=O)[C@@H](NC(=O)[C@H](N)c3ccc(O)cc3)[C@H]2SC1`, the growth inhibition call is “active”.
The same measure for `O=C(C[C@H]1CC[C@H]2[C@@H](COC[C@H](O)CN2C(=O)Nc2cccc(Cl)c2)O1)NCCCN1CCOCC1`: “inactive”.
In the case of `C[C@@H]1CN([C@@H](C)CO)C(=O)c2cc(NC(=O)Nc3ccc4c(c3)OCO4)ccc2O[C@@H](C)CCCCO[C@@H]1CN(C)C(=O)C1CCCCC1`, the growth inhibition call was “inactive”.
The same measure for `CC1c2cccc(O)c2C(=O)C2=C(O)C3(O)C(=O)C(C(N)=O)=C(O)C(N(C)C)C3C(O)C21.Cl` (stereo unspecified): “inactive”.
With `O=C(C[C@H]1CC[C@@H]2[C@H](COC[C@@H](O)CN2C(=O)Nc2ccc(C(F)(F)F)cc2)O1)NCc1ccncn1` the entry was “inactive”.
The same measure for `CO/N=C(\C(=O)N[C@@H]1C(=O)N2C(C(=O)O)=C(CSC(=O)c3ccco3)CS[C@H]12)c1csc(N)n1`: “active”.
On to `C[C@H]1CN([C@@H](C)CO)C(=O)c2cccc(NC(=O)C3CCCCC3)c2O[C@H]1CN(C)C(=O)Nc1ccc(C(F)(F)F)cc1`, for which the growth inhibition call is “inactive”.
With `NCC1OC(OC2C(CO)OC(OC3C(O)C(N)CC(N)C3OC3OC(CO)C(O)C(O)C3N)C2O)C(N)C(O)C1O.O=S(=O)(O)O` (stereo unspecified) the entry was “active”; with `C[C@H]1O[C@@H](OC[C@H]2O[C@@H](OC[C@]3(C)[C@H]4CC[C@@]5(C)[C@H](CC[C@H]6C7=CC(C)(C)CC[C@]7(C(=O)O)CC[C@@]65C)[C@@]4(C)CC[C@@H]3O)[C@@H](O)[C@@H](O)[C@@H]2O)[C@@H](O)[C@@H](O)[C@@H]1O`, “inactive”; with `C[C@@H]1CN([C@H](C)CO)C(=O)c2cccc(NC(=O)c3cnccn3)c2O[C@H]1CN(C)Cc1ccc2c(c1)OCO2`, “inactive”.
Turning to `CN1CC2(COC2)OCCS1(=O)=O`, the growth inhibition call is “inactive”.
With `C[C@H](CO)N1C[C@H](C)[C@H](CN(C)Cc2cncnc2)Oc2ncc(C#C[C@@H](C)O)cc2C1=O` the entry was “inactive”.
With `C[C@@H]1CN([C@H](C)CO)C(=O)c2cc(NC(=O)c3ccncc3)ccc2O[C@@H]1CN(C)Cc1ccncc1` the entry was “inactive”.
On to `C[C@@H]1CN([C@H](C)CO)S(=O)(=O)c2ccc(C#Cc3ccc(F)cc3)cc2O[C@@H]1CN(C)C(=O)CN(C)C`, for which the growth inhibition call was “inactive”.
In the case of `CN(C)c1cc(CN)ccn1`, the growth inhibition call was “inactive”.
With `CC1(C)S[C@@H]2[C@H](NC(=O)[C@H](N)c3ccccc3)C(=O)N2[C@H]1C(=O)OCOC(=O)[C@@H]1N2C(=O)C[C@H]2S(=O)(=O)C1(C)C` the entry was “active”.
For the compound `Cc1ccc(S(=O)(=O)N(c2cccc(-n3cc(CCC(=O)NO)nn3)c2)S(=O)(=O)c2ccc(C)cc2)cc1`, the growth inhibition call is “active”.
The same measure for `O=C(NCC(F)(F)F)[C@H]1[C@H](CO)[C@H]2Cn3c(cccc3=O)[C@@H]1N2C(=O)C1CCC1`: “inactive”.
With `C[C@@H]1CN([C@H](C)CO)C(=O)Cc2cc(NS(=O)(=O)c3cn(C)cn3)ccc2O[C@H]1CN(C)S(C)(=O)=O` the entry was “inactive”; with `COC(=O)c1cc(=O)nc2n1[C@H]1O[C@H](CO)[C@H](O)[C@H]1O2`, “inactive”.
`COc1cc(OC)cc(-c2ccc(-c3ccc([C@H]4CC(=O)C[C@@H](c5ccccc5)C45C(=O)OC(C)(C)OC5=O)cc3)cc2OC)c1`: the growth inhibition call was “inactive”.
